The full list was thinned out, with hits kept by preference.
Autofluor counter: flagged as autofluorescent in microsphere protease counterscreen; hit rate 3.1% among 360,000; compound autofluorescence counterscreen, microsphere flow cytometry; stronger effect = higher value; fluorescence intensity (no concentration beside the values); in the data active means fluorescence intensity above about 16000; inconclusive means no clear call, values can overlap the other calls
BoNT F protease: BoNT/F light chain protease inhibitors, primary screen, biochemical, flow cytometry, MLPCN library | Multiplex microsphere protease cleavage assay | Botulinum neurotoxin type F light chain protease (Clostridium botulinum) | hit rate 0.22% among 360,000 | AID 588497, 2011 | inhibition, % at 10 µM; in the data active means inhibition above about 35%, passing the limit was not always enough; inconclusive means no clear call, values can overlap the other calls
Anthrax LF inh2: Bacillus anthracis LF protease inhibitors, primary screen, biochemical, multiplex microsphere, MLPCN library; inhibition, % at 10 µM; hit rate 0.12% among 360,000; multiplex microsphere protease cleavage assay; Lethal factor (Bacillus anthracis), P15917
Target sequence (P15917 whole entry, looked up): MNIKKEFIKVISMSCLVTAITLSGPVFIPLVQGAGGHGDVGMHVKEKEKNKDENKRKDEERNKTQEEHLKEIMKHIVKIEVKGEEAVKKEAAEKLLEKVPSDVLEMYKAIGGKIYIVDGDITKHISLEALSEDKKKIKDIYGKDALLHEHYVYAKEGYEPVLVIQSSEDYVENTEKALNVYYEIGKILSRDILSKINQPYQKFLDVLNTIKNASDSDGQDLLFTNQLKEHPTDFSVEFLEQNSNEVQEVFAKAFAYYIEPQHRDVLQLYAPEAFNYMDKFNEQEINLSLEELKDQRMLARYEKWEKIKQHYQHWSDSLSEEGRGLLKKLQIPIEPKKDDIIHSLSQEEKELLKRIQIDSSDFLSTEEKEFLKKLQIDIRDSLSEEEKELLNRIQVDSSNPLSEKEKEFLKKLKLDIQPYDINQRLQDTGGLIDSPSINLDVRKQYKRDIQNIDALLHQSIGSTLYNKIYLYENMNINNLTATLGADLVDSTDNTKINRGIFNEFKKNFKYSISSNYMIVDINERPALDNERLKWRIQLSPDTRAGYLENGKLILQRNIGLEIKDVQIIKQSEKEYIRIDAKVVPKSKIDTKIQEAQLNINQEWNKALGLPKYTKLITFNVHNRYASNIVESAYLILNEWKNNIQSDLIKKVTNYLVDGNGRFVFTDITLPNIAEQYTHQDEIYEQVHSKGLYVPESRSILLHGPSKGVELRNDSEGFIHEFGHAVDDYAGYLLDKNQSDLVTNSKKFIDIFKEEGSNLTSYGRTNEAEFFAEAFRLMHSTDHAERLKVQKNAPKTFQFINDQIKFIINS
TcdB inh: TcdB glycohydrolase inhibitors, primary screen, biochemical, single point, plate reader. TcdB glycohydrolase enzymatic assay. AID 652162, 2013. hit rate 0.24% among 350,000. inhibition, % at 9.99 µM. Toxin B (Clostridioides difficile), P18177; in the data active means inhibition above about 10%
BoNT-A LC inh2: BoNT/A light chain protease inhibitors, primary screen, biochemical, flow cytometry, MLPCN library; Botulinum neurotoxin type A light chain protease (Clostridium botulinum A str. ATCC 3502); multiplex microsphere protease substrate cleavage; inhibition, % at 10 µM; hit rate 0.17% among 360,000; AID 588499, 2011
Numbers stand for hits; – = inactive; ? = inconclusive; · = no result shown. Unless noted, no stated cut-off is given here; in the data, active means inhibition above about 30%; inconclusive means no clear call, values can overlap the other calls; inactive means below that.

SMILES	Autofluor counter	BoNT F protease	Anthrax LF inh2	TcdB inh	BoNT-A LC inh2
C(=C\c1ccccc1)/CN1CCN(c2ncnc3c2oc2ccccc23)CC1	17552	–	–	·	?
CO[C@H]1CN(C)C(=O)c2ccc(NC(=O)C3CCOCC3)cc2OC[C@H](C)N(C(C)=O)C[C@@H]1C	·	·	·	–	·
CCCc1nnc(NC(=O)CCC(=O)NCc2ccccc2OC)s1	22157	–	–	·	–
CCc1cc(OCCN2C(=O)NC(C)(C)C2=O)ccc1Cl	20493	–	–	·	–
Cn1sc(NC(=O)c2ccccc2Cl)nc1=O	24069	–	–	·	–
CCOc1ccccc1NC(=S)NCc1ccco1	22578	–	–	·	–
Cc1ccccc1N1CCN(c2ncnc3scc(-c4cccs4)c23)CC1	21408	–	–	–	–
COc1ccc(N(CC(=O)Nc2cc(C(=O)O)ccc2C)S(=O)(=O)c2c(C)noc2C)cc1	16981	–	–	·	–
CN(C)S(=O)(=O)N1CCN(c2ccccc2)CC1	–	–	–	–	–
CCOC(=O)c1c(C)c(C(=O)NC2CCCCCC2)c(C)n1C	21622	–	–	·	?
COc1ccc(C(=O)C[n+]2cc(Br)cc3ccccc32)cc1[N+](=O)[O-]	–	52	–	–	116
O=C(Oc1ccc2c(c1)OCO2)c1ccc(Br)c(S(=O)(=O)N2CCOCC2)c1	23166	–	–	·	?
COc1cccc(CN(CC(=O)NCC2CCCO2)C(=O)CNS(=O)(=O)c2ccccc2)c1 (stereo unspecified)	16841	–	–	–	–
COc1ccc(OP(=O)(Nc2ccccc2)Nc2ccccc2)cc1	17088	–	–	–	–
Cn1nnnc1SCc1c(F)cccc1F	21178	–	–	·	–
O=c1c2ccccc2nnn1CSc1nnc(COc2ccc(Cl)cc2)n1Cc1ccco1	22380	–	–	·	?
CC(SCc1ccccc1)C(=O)N/N=C/c1ccc2c(c1)OCO2 (stereo unspecified)	–	–	–	·	–
CCNc1ccc(S(=O)(=O)N(C)C)cc1NCC(=O)Nc1ccccc1F	–	–	–	·	–
O=C(C[C@H]1CC[C@@H](NS(=O)(=O)c2ccccc2)[C@@H](CO)O1)N1CCC(Cc2ccccc2)CC1	·	·	·	–	·
CCOP(=O)(OCC)c1nc(/C=C/c2ccccc2)oc1NCc1ccc(OC)cc1	24914	–	–	–	–
Cc1cccc2sc(NC(=O)CSCc3ccccc3)nc12	23019	–	–	·	?
CCC(=O)N1CC2(C1)[C@@H](c1ccccc1)[C@@H](CO)N2CCC(F)(F)F	·	·	·	–	·
Cn1c(CN2CCCCC2)nc2cc(NC(=O)c3ccccc3)ccc21	22188	–	–	·	–
CN(C)c1ccc2c(c1)[C@H]1C[C@H](CC(=O)NCc3ccc(Oc4ccccc4)cc3)O[C@H](CO)[C@H]1O2	·	·	·	–	·
O=C1Nc2ccccc2/C1=C/c1ccccc1F	–	–	–	–	–
SMILES	Autofluor counter	BoNT F protease	Anthrax LF inh2	TcdB inh	BoNT-A LC inh2
N#C/C(=C/c1ccc(N2CCCCCC2)o1)c1ccc(Cl)cc1	22830	–	–	·	–
Cc1ccc(NC(=O)N2CCC(C(=O)NCCC3=CCCCC3)CC2)cc1	16684	–	–	·	–
COC(=O)N(c1ccccc1)P1(=S)OCCO1	–	–	–	·	–
COc1ccc(N2C(=O)CSC2c2ccc3c(c2)OCO3)cc1 (stereo unspecified)	16403	–	–	·	–
COc1ccccc1-c1nc(C#N)c(N2CCc3ccccc3C2)o1	–	–	–	–	–
O=C(NCCCN1CCOCC1)C(C(=O)c1ccccc1)n1ccccc1=O (stereo unspecified)	22755	–	–	·	–
O=C(Nc1nnc(SCc2ccccc2)s1)c1cccs1	–	–	–	·	–
C=C(C)c1cccc(C(C)(C)NC(=O)NCc2ccc(OC)c(OC)c2)c1	23352	–	–	·	–
COc1cc2ccccc2cc1C(=O)Nc1ccc(C)cc1	–	–	–	–	–
Cc1ccc(C)c(CSc2nnc(-c3cccnc3)o2)c1	24006	–	–	·	?
O=C(C1CCCC1)N1CCCCN2[C@H](CO)[C@@H](c3ccc(C#CC4(O)CCCC4)cc3)[C@H]2C1	·	·	·	–	·
Cc1nonc1OCC(C)(COc1nonc1C)NC(=O)c1ccccc1	21066	–	–	·	–
Cc1cc(C)n(C(=O)COc2ccc(Cl)cc2Cl)n1	–	–	–	·	–
CCCCN(CC)Cc1ccc(CNC(=O)Nc2ccc(OCC)cc2)o1	20423	–	–	–	–
Cc1nc(-c2ccccc2)cc(N2CCCC2)n1	23051	–	–	·	?
O=C(CSc1nnc2ncccn12)N1CCCCCC1	23133	–	–	·	–
COC(=O)c1ccc2c(=O)n(Cc3ccco3)c(SCC(=O)Nc3ccc(C)c(Cl)c3)nc2c1	23373	–	–	·	–
N/C(=N\OC(=O)CCCc1ccccc1)c1cccc([N+](=O)[O-])c1	–	–	–	–	–
COc1ccc(NC(=O)Nc2cccc3c2O[C@H](CN(C)C(=O)Nc2ccc(OC)cc2)[C@H](C)CN([C@H](C)CO)C3=O)cc1	·	·	·	–	·
O=C(C[C@H]1C[C@@H]2c3cc(NC(=O)CC4CC4)ccc3O[C@@H]2[C@@H](CO)O1)NCc1cccnc1	·	·	·	–	·
O=C(C[C@@H]1CC[C@@H]2[C@H](COC[C@@H](O)CN2C(=O)Nc2ccc(F)cc2)O1)NCCc1ccncc1	·	·	·	–	·
CCCCC(=O)Nc1ncc(Br)s1	21554	–	–	–	–
CCn1cc([N+](=O)[O-])c(C(=O)N2N=C3/C(=C/c4cccs4)CCCC3C2c2cccs2)n1 (stereo unspecified)	21392	–	–	·	–
CN(C)c1nc(N)c2nccnc2n1	–	–	–	–	–
Cc1c(C(=O)Nc2ccncc2)oc2c1C(=O)CC(C)(C)C2	19786	–	–	–	?
SMILES	Autofluor counter	BoNT F protease	Anthrax LF inh2	TcdB inh	BoNT-A LC inh2
COc1cc(OC)cc(C(=O)Nc2ccc(-c3nc4ccccc4o3)cc2)c1	–	–	–	·	–
COc1ccc(S(=O)(=O)N(C)C[C@@H]2Oc3ccc(NS(C)(=O)=O)cc3C(=O)N([C@H](C)CO)C[C@@H]2C)cc1	·	·	·	–	·
O=C(NCc1ccc2c(c1)OCO2)c1ccc2c(c1)OCO2	–	–	–	–	–
Cc1ccc(CN2CCSc3ccc(C(=O)N4CCN(c5ncccn5)CC4)cc32)cc1	22029	–	–	·	–
CC(C)NC(=O)N[C@@H]1CC[C@H](CCNS(=O)(=O)c2ccc(Cl)cc2)O[C@@H]1CO	·	·	·	–	·
COc1ccc(CN(C)C[C@@H]2Oc3ccc(NC(=O)C4CC4)cc3CC(=O)N([C@@H](C)CO)C[C@@H]2C)cc1	·	·	·	–	·
O=C(CCN1CCN(Cc2ccccc2)CC1)Nc1ccc(OCc2ccccc2)cc1	17367	–	–	·	–
C[C@H]1CCCCO[C@H](CN(C)Cc2ccccc2)[C@@H](C)CN([C@@H](C)CO)C(=O)c2cc(NS(=O)(=O)c3cn(C)cn3)ccc2O1	·	·	·	–	·
Cc1ccccc1-n1nc2c(c1NC(=O)c1c(-c3ccccc3Cl)noc1C)CS(=O)(=O)C2	16862	–	–	·	–
CCCc1cn(CC[C@@H]2CC[C@H](NC(=O)C3CCCC3)[C@H](CO)O2)nn1	·	·	·	–	·
OCCN1CCN(C(=S)c2ccc(Br)cc2)CC1	21663	–	–	·	?
C/C=C/c1ccccc1[C@H]1[C@@H](CO)N(C(=O)CN2CCOCC2)[C@H]1C#N	·	·	·	–	·
